# Measurements as given in PubChem BioAssay (NCI).
# This is part of a sample that, as a whole, favours compounds with a hit. Of some 79,000 tested, about 15% had one in any assay. Unmarked numbers belong to inactive results. The source made the active and inactive calls. No stated cut-off is given here; in the data, active means growth inhibition above about 70%; inactive means the rest.
# Experiments:
# [1] = NCI Yeast Anticancer Drug Screen. Data for the rad50 strain (AID 155);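 further: 0% = growth of vehicle-only cultures of the same strain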; conditions: S. cerevisiae rad50 strain growth inhibition, stronger effect = higher value
# Procedure, shortened: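 Genetically altered yeast (DNA repair pathway); compound treatment; growth inhibition vs vehicle ctrl.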
# [2] = NCI Yeast Anticancer Drug Screen. Data for the mec2-1 strain (AID 157); conditions: S. cerevisiae mec2-1 strain, stronger effect = higher value
# Procedure, shortened: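 Vehicle-treated cultures served as reference for growth inhibition of compound-exposed mec2-1 yeast.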
# [3] = NCI Yeast Anticancer Drug Screen. Data for the sgs1 mgt1 strain (AID 161);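 further: 0% = growth of cultures given vehicle only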; conditions: S. cerevisiae sgs1 mgt1 strain, stronger effect = higher value
# Procedure, shortened: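 Read-out: growth inhibition vs vehicle controls. Cells: mutant yeast strain deficient in DNA damage repair.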
# [4] = NCI Yeast Anticancer Drug Screen. Data for the cln2 rad14 strain (AID 165);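 further: 0% = growth equal to vehicle treated cultures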; conditions: S. cerevisiae cln2 rad14 strain, stronger effect = higher value
# Procedure, shortened: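 Each compound was tested on cln2 rad14 yeast. Inhibition of growth was calculated against vehicle-exposed controls.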
# [5] = NCI Yeast Anticancer Drug Screen. Data for the bub3 strain (AID 167); conditions: S. cerevisiae bub3 mutant strain, stronger effect = higher value
# Procedure, shortened: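 Yeast carrying a defined mutation is treated with each compound, and growth is compared with that of vehicle-exposed cells to give inhibition.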
# [6] = NCI Yeast Anticancer Drug Screen. Data for the mlh1 rad18 strain (AID 175); conditions: S. cerevisiae mlh1 rad18 strain growth inhibition, stronger effect = higher value
# Procedure, shortened: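 Vehicle-treated cultures served as the reference for growth inhibition in a yeast strain carrying DNA damage repair alterations exposed to each compound.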
# [7] = at 5.0 µM (retest, dose inferred, filed as 0.5)
# [8] = at 50.0 µM (retest, dose inferred, filed as 5.0)
Structure (SMILES),"growth inhibition [1, 7]","growth inhibition [1, 8]",growth inhibition ([1]; at 50.0 µM),"growth inhibition [2, 7]","growth inhibition [2, 8]",growth inhibition ([2]; at 50.0 µM),"growth inhibition [3, 7]","growth inhibition [3, 8]",growth inhibition ([3]; at 50.0 µM),"growth inhibition [4, 7]","growth inhibition [4, 8]",growth inhibition ([4]; at 50.0 µM),"growth inhibition [5, 7]","growth inhibition [5, 8]",growth inhibition ([5]; at 50.0 µM),"growth inhibition [6, 7]","growth inhibition [6, 8]",growth inhibition ([6]; at 50.0 µM)
O=C1OCC2=C1C(c1ccc(Cl)cc1)c1cc3c(cc1O2)OCO3 (stereo not given),8%,10%,-23.4%,9%,8%,-20.4%,4%,16%,-5.5%,2%,18%,19.4%,17%,21%,6.15%,17%,7%,-15.8%
O=C1Oc2cc3c(c4cccc1c24)OCN(c1ccccc1)C3,-22%,25%,62.5%,-24%,19%,49.9%,-11%,18%,78.2% (active),-15%,15%,35%,-17%,25%,49%,-5%,49%,58%
CCCCCCCCCCOC(=O)c1ccccn1,-6%,93% (active),34.1%,-3%,94% (active),42.7%,-3%,60%,37.5%,-3%,75% (active),17.2%,0%,80% (active),43.2%,-2%,83% (active),62.5%
COc1ccc2c(c1)C(=O)/C(=C/c1ccc([N+](=O)[O-])o1)CO2,15%,99% (active),97.2% (active),10%,100% (active),38.2%,33%,100% (active),98.1% (active),15%,99% (active),57.1%,15%,99% (active),89.8% (active),78% (active),99% (active),98.2% (active)
COc1cccc2c1OC(c1ccc(Cl)cc1)C([N+](=O)[O-])=C2 (stereo not given),94% (active),96% (active),85.7% (active),95% (active),95% (active),89% (active),93% (active),96% (active),87.6% (active),86% (active),95% (active),81.8% (active),97% (active),96% (active),85.5% (active),96% (active),95% (active),84% (active)
CN(C)c1ccccc1CCCCCCc1ccccc1N(C)C,54%,59%,84% (active),55%,57%,74.7% (active),76% (active),72% (active),87.8% (active),79% (active),82% (active),85.2% (active),67%,50%,80.5% (active),38%,43%,76.3% (active)
O=C(CCCSCCCC(=O)NNc1ccccc1)NNc1ccccc1,31%,88% (active),96.2% (active),16%,95% (active),40.7%,30%,94% (active),87.4% (active),21%,92% (active),86.7% (active),45%,98% (active),96.5% (active),54%,98% (active),97.8% (active)
CC1CCCCC12C(C#N)(C#N)C2(C#N)C#N (stereo not given),22%,90% (active),99.2% (active),30%,97% (active),99.3% (active),33%,97% (active),99.5% (active),8%,89% (active),99.2% (active),43%,97% (active),99.4% (active),41%,98% (active),99.3% (active)
NNc1nc(Nc2ccccc2)nc(Nc2ccccc2)n1,-8%,93% (active),51.9%,-5%,10%,42%,-9%,56%,45.5%,-9%,52%,37.5%,-4%,44%,48.5%,-2%,51%,41.6%
Cc1nc(Nc2ccc(Cl)cc2)sc1C(=O)Nc1cccc2c(=O)[nH][nH]c(=O)c12,13%,13%,83% (active),6%,6%,90.8% (active),9%,9%,91% (active),3%,3%,87.5% (active),11%,11%,91.1% (active),14%,14%,89.7% (active)
